# Reference: PubChem BioAssay (EPA / NIEHS)
# Results filed as inconclusive are left out. Activity calls are given as the source filed them. How the source made its calls, unless noted: active means hit-call score of the fitted dose curve at least 0.9, where 1 is the maximum; inactive means score below 0.9.
# Assays:
# [1] = read-out: Monocyte Chemoattractant Protein-1 (MCP1), CCL2 (gene 6347); test: BSK_SAg_MCP1: BioMAP Diversity Plus: SAg Assay for Monocyte Chemoattractant Protein-1 (MCP1) Biomarker Activity (AID 2283090); conditions: primary human HUVEC with PBMC; actives raise or lower the signal
# How it was run: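 Values derive from bidirectional fitting of ELISA-measured MCP1 against DMSO controls. Readings were taken 24 h after dosing human vascular endothelial cells co-cultured with peripheral blood mononuclear cells under superantigen stimulation.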
# [2] = read-out: E-selectin (Homo sapiens) (UniProt P16581); test: BSK_SAg_Eselectin: BioMAP Diversity Plus: SAg Assay for Eselectin Biomarker Activity (AID 2283091); conditions: primary human HUVEC with PBMC; actives raise or lower the signal
# How it was run: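 Primary human endothelial cells and peripheral blood mononuclear cells were co-cultured and exposed to chemical for 24 hours. E-selectin levels were then quantified by ELISA, with bidirectional curve fitting normalised to DMSO controls.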
# [3] = read-out: Monokine induced gamma interferon (MIG), CXCL9 (gene 4283); test: BSK_SAg_MIG: BioMAP Diversity Plus: SAg Assay for Monokine induced gamma interferon (MIG) Biomarker Activity (AID 2283092); conditions: primary human HUVEC with PBMC; actives raise or lower the signal
# How it was run: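 ELISA readout of MIG/CXCL9; primary human umbilical vein endothelial cells co-cultured with peripheral blood mononuclear cells; 24 h post-dose; gain/loss fit vs DMSO baseline.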
# [4] = BSK_SAg_PBMCCytotoxicity: PBMC Cytotoxicity Assessment in the BioMAP Diversity Plus: SAg Assay (AID 2283093); conditions: primary human HUVEC with PBMC;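 further: PBMC viability measured as Alamar Blue reduction fluorescence at 546/580 nm; fitted both ways against DMSO so a hit may be loss or gain of signal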;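 on AC50: PBMC superantigen activated with SEB plus TSST-1 one hour after compound addition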
# How it was run: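 Alamar Blue reduction (6 h, ex/em 546/580 nm) read after 90 h culture of PBMC pre-dosed 1 h then stimulated with SEB plus TSST-1, 20 ng/mL each. Gain or loss of signal fitted relative to DMSO.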
# [5] = read-out: Interleukin-8 (IL8), CXCL8 (gene 3576); test: BSK_SAg_IL8: BioMAP Diversity Plus: SAg Assay for Interleukin-8 (IL8) Biomarker Activity (AID 2283094); conditions: primary human HUVEC with PBMC; actives raise or lower the signal
# How it was run: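 Chemicals were dosed onto a human endothelial–PBMC co-culture, and IL-8 was quantified by ELISA after 24 h. Both increases and decreases were fitted relative to DMSO.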
# [6] = BSK_SAg_Proliferation: Cell Proliferation Assessment in the BioMAP Diversity Plus: SAg Assay (AID 2283095); conditions: primary human HUVEC with PBMC;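 further: relative cell number as total protein by SRB absorbance in sub-confluent culture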
# How it was run: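 Absorbance of sulforhodamine B at 560 nm reports total protein in a human vascular endothelial/PBMC co-culture after 96 h chemical exposure. Gain or loss of signal is fitted in both directions against DMSO.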
# [7] = BSK_SAg_SRB: Viability Assessment in the BioMAP Diversity Plus: SAg Assay (AID 2283096); conditions: primary human HUVEC with PBMC;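 further: cells read one day after compound addition; hits may be either gain or loss of signal compared with DMSO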
# How it was run: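 SRB absorbance at 560 nm served as the viability read-out. Cells (HUVEC plus peripheral blood mononuclear cells) were TCA-fixed and stained 24 h post-dosing; activity fitted in both directions against DMSO controls.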
# [8] = biological target: human CYP19A1, CYP19A1 (gene 1588) (UniProt P11511); test: NVS_ADME_hCYP19A1: NovaScreen (NVS) CYP450-related Enzyme Activity (ADME) Assay for human CYP19A1 (AID 2283098; active means hit-call score of the fitted dose curve at least 0.9, where 1 is the maximum;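 on AC50: potency for inhibitors seen as loss of fluorescent enzyme signal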)
# human CYP19A1, CYP19A1 (gene 1588), sequence (P11511 whole entry, looked up): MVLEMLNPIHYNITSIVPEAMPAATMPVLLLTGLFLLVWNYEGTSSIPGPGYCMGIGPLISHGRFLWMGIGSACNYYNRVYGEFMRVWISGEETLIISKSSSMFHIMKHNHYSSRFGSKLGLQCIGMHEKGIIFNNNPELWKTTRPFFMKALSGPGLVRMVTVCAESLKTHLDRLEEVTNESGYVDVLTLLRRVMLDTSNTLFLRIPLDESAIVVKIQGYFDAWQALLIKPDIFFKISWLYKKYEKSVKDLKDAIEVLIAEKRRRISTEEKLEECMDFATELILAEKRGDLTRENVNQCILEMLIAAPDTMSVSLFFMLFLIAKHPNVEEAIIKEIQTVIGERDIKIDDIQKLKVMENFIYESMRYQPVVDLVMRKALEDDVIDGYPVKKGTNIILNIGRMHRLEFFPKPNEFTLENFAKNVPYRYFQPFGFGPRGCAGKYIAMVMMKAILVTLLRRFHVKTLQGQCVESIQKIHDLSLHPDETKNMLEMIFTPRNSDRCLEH
# How it was run: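 Primary testing was in duplicate at a single 10 uM concentration, with actives followed up in concentration-response series. Fluorescence read-out of recombinant enzyme activity at 0.5 h, cell-free. Acetonitrile was the negative-control baseline.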
# [9] = biological target: human CYP1A2, CYP1A2 (gene 1544) (UniProt P05177); test: NVS_ADME_hCYP1A2: NovaScreen (NVS) CYP450-related Enzyme Activity (ADME) Assay for human CYP1A2 (AID 2283102; active means hit-call score of the fitted dose curve at least 0.9, where 1 is the maximum;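 on AC50: fluorescence from turnover of a fluorogenic substrate by recombinant insect-cell CYP1A2; potency for inhibition since loss of fluorescence marks reduced CYP1A2 activity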)
# human CYP1A2, CYP1A2 (gene 1544), sequence (P05177 whole entry, looked up): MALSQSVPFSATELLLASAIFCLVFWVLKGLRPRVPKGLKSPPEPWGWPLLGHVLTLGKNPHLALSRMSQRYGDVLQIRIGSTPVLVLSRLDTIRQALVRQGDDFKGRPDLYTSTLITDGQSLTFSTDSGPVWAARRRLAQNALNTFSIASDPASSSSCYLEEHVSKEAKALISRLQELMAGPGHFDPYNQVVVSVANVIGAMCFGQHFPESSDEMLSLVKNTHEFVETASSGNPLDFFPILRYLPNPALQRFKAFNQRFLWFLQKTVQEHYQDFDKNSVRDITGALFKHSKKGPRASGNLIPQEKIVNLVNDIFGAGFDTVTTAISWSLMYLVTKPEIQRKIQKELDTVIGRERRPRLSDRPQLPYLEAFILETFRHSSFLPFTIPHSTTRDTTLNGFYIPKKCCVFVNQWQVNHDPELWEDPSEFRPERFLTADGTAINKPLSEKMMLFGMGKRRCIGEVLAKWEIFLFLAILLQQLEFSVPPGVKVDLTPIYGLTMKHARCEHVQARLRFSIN
# How it was run: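 Compounds were tested at 10 uM in duplicate against recombinant CYP1A2 produced in insect cells. Enzyme activity was measured by fluorescence 0.5 h after dosing, with loss of signal versus acetonitrile control. Active compounds were re-tested in concentration series.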
# [10] = biological target: human CYP2A6, CYP2A6 (gene 1548) (UniProt P11509); test: NVS_ADME_hCYP2A6: NovaScreen (NVS) CYP450-related Enzyme Activity (ADME) Assay for human CYP2A6 (AID 2283099; active means hit-call score of the fitted dose curve at least 0.9, where 1 is the maximum)
# human CYP2A6, CYP2A6 (gene 1548), sequence (P11509 whole entry, looked up): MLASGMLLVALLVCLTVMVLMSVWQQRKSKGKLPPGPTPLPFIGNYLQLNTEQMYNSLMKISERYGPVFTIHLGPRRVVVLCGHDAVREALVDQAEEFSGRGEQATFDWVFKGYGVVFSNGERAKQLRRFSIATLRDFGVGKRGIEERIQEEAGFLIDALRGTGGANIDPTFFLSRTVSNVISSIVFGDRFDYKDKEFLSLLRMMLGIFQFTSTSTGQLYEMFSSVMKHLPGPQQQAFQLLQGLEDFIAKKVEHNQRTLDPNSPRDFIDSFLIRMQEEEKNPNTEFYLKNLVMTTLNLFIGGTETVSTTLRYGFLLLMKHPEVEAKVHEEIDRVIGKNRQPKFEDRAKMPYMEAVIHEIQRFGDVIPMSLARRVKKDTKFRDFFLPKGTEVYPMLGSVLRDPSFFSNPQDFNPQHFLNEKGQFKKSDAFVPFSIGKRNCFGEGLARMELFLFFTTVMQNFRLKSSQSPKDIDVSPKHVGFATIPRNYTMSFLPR
# How it was run: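 Recombinant human CYP2A6 from insect cells was incubated with chemical for 0.5 h and activity read by fluorescence. Single-concentration duplicates at 10 uM preceded concentration-response testing to 20 uM, with activity referenced to acetonitrile.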
# E-selectin (Homo sapiens), sequence (P16581 whole entry, looked up): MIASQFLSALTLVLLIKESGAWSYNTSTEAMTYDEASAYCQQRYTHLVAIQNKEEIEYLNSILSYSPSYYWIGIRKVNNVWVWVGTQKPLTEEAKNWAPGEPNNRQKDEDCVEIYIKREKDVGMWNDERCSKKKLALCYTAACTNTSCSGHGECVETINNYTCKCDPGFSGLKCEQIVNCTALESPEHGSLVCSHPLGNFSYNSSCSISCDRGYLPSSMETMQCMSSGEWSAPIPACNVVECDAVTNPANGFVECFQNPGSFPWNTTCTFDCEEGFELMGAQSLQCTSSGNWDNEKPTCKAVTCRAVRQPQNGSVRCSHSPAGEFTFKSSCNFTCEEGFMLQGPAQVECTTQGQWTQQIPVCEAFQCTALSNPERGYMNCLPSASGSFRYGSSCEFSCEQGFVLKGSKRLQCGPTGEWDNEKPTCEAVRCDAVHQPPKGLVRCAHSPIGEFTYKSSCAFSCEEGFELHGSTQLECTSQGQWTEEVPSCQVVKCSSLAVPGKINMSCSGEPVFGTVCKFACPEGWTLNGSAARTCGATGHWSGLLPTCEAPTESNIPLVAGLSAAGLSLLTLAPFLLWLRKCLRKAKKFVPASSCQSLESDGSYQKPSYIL
compound,measurement,setting,value
CCC(CC)Nc1c([N+](=O)[O-])cc(C)c(C)c1[N+](=O)[O-],AC50,[1],29.1 µM (active)
same,AC50,[2],22.7 µM (active)
same,AC50,[3],29.5 µM (active)
same,AC50,[4],29.2 µM (active)
same,AC50,[5],28.3 µM (active)
same,AC50,[6],28.9 µM (active)
same,AC50,[7],12.3 µM (active)
same,outcome,[8],inactive
same,outcome,[9],inactive
CCNc1nc(Cl)nc(NC(C)(C)C#N)n1,outcome,[1],inactive
same,AC50,[2],4.59 µM (active)
same,outcome,[3],inactive
same,outcome,[4],inactive
same,outcome,[5],inactive
same,outcome,[6],inactive
same,outcome,[7],inactive
CC(COc1ccc(Oc2ccccc2)cc1)Oc1ccccn1 (centres undefined),outcome,[1],inactive
same,outcome,[2],inactive
same,outcome,[3],inactive
same,AC50,[4],12 µM (active)
same,outcome,[5],inactive
same,AC50,[6],26.7 µM (active)
same,AC50,[7],7.1 µM (active)
same,outcome,[9],inactive
CCCCSP(=O)(SCCCC)SCCCC,AC50,[1],20 µM (active)
same,outcome,[2],inactive
same,outcome,[3],inactive
same,AC50,[4],34.8 µM (active)
same,AC50,[5],25.9 µM (active)
same,AC50,[6],36.2 µM (active)
same,AC50,[7],22.5 µM (active)
same,AC50,[9],8.52 µM (active)
CCc1cccc(CC)c1N(COC)C(=O)CCl,AC50,[1],29.4 µM (active)
same,AC50,[2],14.2 µM (active)
same,outcome,[3],inactive
same,outcome,[4],inactive
same,outcome,[5],inactive
same,AC50,[6],23.6 µM (active)
same,AC50,[7],20 µM (active)
CCOP(=S)(OCC)Oc1ccc2c(C)c(Cl)c(=O)oc2c1,outcome,[1],inactive
same,AC50,[2],5.21 µM (active)
same,outcome,[3],inactive
same,outcome,[4],inactive
same,outcome,[5],inactive
same,AC50,[6],5.08 µM (active)
same,outcome,[7],inactive
same,AC50,[9],1.17 µM (active)
Cc1ccn2nc(S(=O)(=O)Nc3c(F)cccc3F)nc2n1,outcome,[1],inactive
same,outcome,[2],inactive
same,outcome,[3],inactive
same,outcome,[4],inactive
same,outcome,[6],inactive
same,outcome,[7],inactive
CNC(=O)Oc1cccc2c1OC(C)(C)O2,outcome,[1],inactive
same,AC50,[2],15 µM (active)
same,outcome,[3],inactive
same,outcome,[4],inactive
same,outcome,[5],inactive
same,AC50,[6],20 µM (active)
same,outcome,[7],inactive
CCc1cnc(C2=NC(C)(C(C)C)C(=O)N2)c(C(=O)O)c1 (centres undefined),outcome,[1],inactive
same,outcome,[2],inactive
same,outcome,[3],inactive
same,outcome,[4],inactive
same,outcome,[6],inactive
same,outcome,[7],inactive
CC(C)N(C(=O)SCC(Cl)=C(Cl)Cl)C(C)C,AC50,[1],31.3 µM (active)
same,AC50,[2],31.8 µM (active)
same,AC50,[3],36.7 µM (active)
same,AC50,[4],36.5 µM (active)
same,AC50,[5],31 µM (active)
same,AC50,[6],38 µM (active)
same,AC50,[7],31.5 µM (active)
CCOP(=S)(OCC)SCCSCC,outcome,[1],inactive
same,outcome,[2],inactive
same,outcome,[3],inactive
same,outcome,[4],inactive
same,outcome,[5],inactive
same,outcome,[6],inactive
same,outcome,[7],inactive
CC(C)=CC1C(C(=O)OCN2C(=O)C3=C(CCCC3)C2=O)C1(C)C (centres undefined),AC50,[1],18.2 µM (active)
same,AC50,[2],14.4 µM (active)
same,AC50,[3],34.2 µM (active)
same,AC50,[4],26.1 µM (active)
same,AC50,[6],26.1 µM (active)
same,outcome,[7],inactive
C=C(C)[C@H]1Cc2c(ccc3c2O[C@@H]2COc4cc(OC)c(OC)cc4[C@@H]2C3=O)O1,AC50,[1],16.7 µM (active)
same,AC50,[2],4.05 µM (active)
same,AC50,[3],27.2 µM (active)
same,outcome,[4],inactive
same,AC50,[5],1.61 µM (active)
same,AC50,[6],5.57 µM (active)
same,AC50,[7],5.52 µM (active)
same,outcome,[8],inactive
CC1(C(=O)Nc2ccc(O)c(Cl)c2Cl)CCCCC1,outcome,[1],inactive
same,outcome,[2],inactive
same,outcome,[3],inactive
same,outcome,[4],inactive
same,outcome,[5],inactive
same,outcome,[7],inactive
CCCCOC(=O)[C@@H](C)Oc1ccc(Oc2ccc(C#N)cc2F)cc1,outcome,[1],inactive
same,outcome,[2],inactive
same,outcome,[3],inactive
same,outcome,[4],inactive
same,outcome,[5],inactive
same,outcome,[6],inactive
same,outcome,[7],inactive
CCOP(=S)(OCC)Oc1cc(C)nc(C(C)C)n1,outcome,[1],inactive
same,outcome,[2],inactive
same,outcome,[3],inactive
same,outcome,[4],inactive
same,outcome,[5],inactive
same,outcome,[6],inactive
same,outcome,[7],inactive
same,outcome,[8],inactive
COc1ccc(C(=CC(=O)N2CCOCC2)c2ccc(Cl)cc2)cc1OC,AC50,[1],12.8 µM (active)
same,AC50,[2],5.93 µM (active)
same,AC50,[3],25 µM (active)
same,AC50,[4],9.07 µM (active)
same,AC50,[5],8.93 µM (active)
same,AC50,[6],12.9 µM (active)
same,outcome,[7],inactive
same,AC50,[8],4.42 µM (active)
CNC(=O)ON=C(C)SC,outcome,[1],inactive
same,outcome,[2],inactive
same,outcome,[3],inactive
same,outcome,[4],inactive
same,outcome,[5],inactive
same,outcome,[6],inactive
same,outcome,[7],inactive
same,outcome,[8],inactive
CN(C)[C@@H]1C(=O)C(C(N)=O)=C(O)[C@@]2(O)C(=O)C3=C(O)c4c(O)cccc4[C@@](C)(O)[C@H]3[C@H](O)[C@@H]12,outcome,[1],inactive
same,outcome,[2],inactive
same,outcome,[3],inactive
same,outcome,[4],inactive
same,outcome,[6],inactive
same,outcome,[7],inactive
C[N+]1(C)CCCCC1,outcome,[1],inactive
same,outcome,[2],inactive
same,outcome,[3],inactive
same,outcome,[4],inactive
same,outcome,[5],inactive
same,outcome,[6],inactive
same,outcome,[7],inactive
COP(=O)(OC)C(O)C(Cl)(Cl)Cl (centres undefined),outcome,[1],inactive
same,AC50,[2],32.5 µM (active)
same,outcome,[3],inactive
same,outcome,[4],inactive
same,AC50,[6],8.98 µM (active)
same,outcome,[7],inactive
CSc1nc(NC(C)C)nc(NC(C)C)n1,AC50,[1],36.5 µM (active)
same,outcome,[2],inactive
same,outcome,[3],inactive
same,outcome,[4],inactive
same,outcome,[5],inactive
same,outcome,[6],inactive
same,outcome,[7],inactive
same,outcome,[8],inactive
same,AC50,[9],5.92 µM (active)
FC(F)C(F)(F)OCC(Cn1cncn1)c1ccc(Cl)cc1Cl (centres undefined),outcome,[1],inactive
same,AC50,[2],25.7 µM (active)
same,outcome,[3],inactive
same,outcome,[4],inactive
same,outcome,[5],inactive
same,AC50,[6],23 µM (active)
same,AC50,[7],20 µM (active)
same,AC50,[8],2.15 µM (active)
same,outcome,[10],inactive
same,AC50,[9],4.85 µM (active)
